Source: the supplement of paper PMC10338343
± gives the standard deviation.

What was measured:
[1] = system: MILI (PIWIL2) piRISC loaded with L1MC piRNA (26 nt); experiment: pre-steady-state target cleavage rate (min^-1); guide: L1MC piRNA 5'p-UAACUAAAUACUAUGCAAGCUGUAGG; higher = faster piRNA-guided slicing of the target
In short: (§1)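 The method was Cleave-'n-Seq, in which uncleaved targets from a transcribed, DNA-blocked target RNA library were sequenced after exposure to active affinity-purified piRISC carrying one synthetic guide, with or without GTSF1 partner protein. Reactions contained 0.1 nM library, 1 nM piRISC and, where present, 500 nM GTSF1 in HEPES–potassium acetate buffer at 33 °C for 0–8 or 0–960 min. Reads were normalised to depth and to weakly complementary targets, three trials were pooled, and k3 was capped at 0.0001 min^-1. The pre-steady-state cleavage rate came from a burst-and-steady-state fit.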

[2] = system: EfPiwi piRISC loaded with L1MC piRNA (26 nt); experiment: pre-steady-state target cleavage rate (min^-1); auxiliary factor: 500 nM Ephydatia muelleri Gtsf1; guide: L1MC piRNA 5'p-UAACUAAAUACUAUGCAAGCUGUAGG; MIWI and MILI are mouse PIWI proteins and EfPiwi is from a freshwater sponge; tags in brackets are library labels; higher = faster piRNA-guided slicing of the target
In short: as §1

[3] = auxiliary factor: 500 nM mouse GTSF1
[4] = auxiliary factor: none (no GTSF1)

Sequence | pre-steady-state target cleavage rate [1, 3] | pre-steady-state target cleavage rate [1, 4] | pre-steady-state target cleavage rate [2]
UCCUCCUCAGCUUGCAUAGUAUUUAGUUA | 0.258 ± 0.015 | 0.00784 ± 0.0019 | 0.0735 ± 0.017
UCCUGCAUCAGCUUGCAUAGUAUUUAGUAA | 0.223 ± 0.019 | 0.00464 ± 0.0032 | 0.00847 ± 0.0021
UCCUGGAUGUCCUUGCCUAGUAUUUAGUUA | 0.0522 ± 0.0084 | 0.00452 ± 0.002 | 0.00345 ± 0.002
UCCUGGAUCAGCUUGCAUAGUUUUUAGUUA | 0.0479 ± 0.0086 | 0.00873 ± 0.0021 | 0.00592 ± 0.0018
UCCUGGAAGUCCUUGCAUAGUAUUUAGUUA | 0.159 ± 0.018 | 0.00649 ± 0.0018 | 0.0092 ± 0.0031
UCCUGCUUCAGCAUGCAUAGUAUUUAGUUA | 0.291 ± 0.015 | 0.0121 ± 0.0034 | 0.0186 ± 0.0047
UCCUGGAUGUUCUUGCAUAGUAUUUAGUUA | 0.0709 ± 0.01 | 0.0115 ± 0.003 | 0.173 ± 0.068
UCCUGGAUGAGAUUGCAUAGUAUUUAGUUA | 0.153 ± 0.014 | 0.011 ± 0.0024 | 0.00463 ± 0.0025
UCCUGGUACAGCAUGCAUAGUAUUUAGUAA | 0.163 ± 0.02 | 0.00467 ± 0.0031 | 0.00753 ± 0.0032
UCCUCCUACAGCUUGCUUAGUAUAUAGUUA | 0.271 ± 0.024 | 0.00356 ± 0.0021 | 0.0127 ± 0.0069
UCCUGGAUGAGCUUGCAUAGUAUUUAGUUC [g2:g21:cont:t1C] | 0.166 ± 0.014 | 0.00562 ± 0.0029 | 0.039 ± 0.01
UCCUGGAACAGCUUGGAAAGUAUUUAGUUA | 0.125 ± 0.0077 | 0.00969 ± 0.0023 | 0.0164 ± 0.0053
UCCUGGAUGUCCUUGCAUAGUAGUUAGUUA | 0.13 ± 0.036 | 0.00421 ± 0.002 | 0.00555 ± 0.0031
UCCUGGAACAGAUUGCAUAGUAUUUAGUUA | 0.284 ± 0.012 | 0.0113 ± 0.0023 | 0.0572 ± 0.014
UCCUGGAACAGCUUGCAUGUAUUUAGUUA | 0.083 ± 0.014 | 0.00308 ± 0.0027 | 0.00314 ± 0.0027
UCCUGGAACACGCUUGCAUAGUAUUUAGUUA | 0.249 ± 0.025 | 0.0151 ± 0.0044 | 0.0331 ± 0.011
UCCUCCUACAGCUUCCAAAGUAUUUAGUUA | 0.13 ± 0.019 | 0.0037 ± 0.0022 | 0.00527 ± 0.0019
